Source: PubChem BioAssay
GPR151 ag = activators of human GPR151, primary screen, cell-based, PathHunter beta-arrestin, luminescence; G-protein coupled receptor 151 (Homo sapiens), Q8TDV0; PathHunter beta-arrestin GPR151 cells; hit rate 1% among 650,000; AID 1508602, 2020; activation, % at 11.2 µM; in the data active means activation above about 4.9%;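 further: 0% = median of compound wells and 100% = cells with positive control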
FBW7 act = FBW7 E3 ligase activators, primary screen, biochemical, AlphaScreen, human | hit rate 0.13% among 650,000 | normalized activity (activation), % at 26.1 µM | AID 1259310, 2017 | AlphaScreen FBW7–phospho-cyclin E peptide binding, activator screen | F-box/WD repeat-containing protein 7 (Homo sapiens), Q969H0; in the data active means normalized activity above about 1.9%;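 further: purified mutant Fbw7 with reduced substrate affinity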
TEAD-YAP block = TEAD-YAP interaction inhibition, primary screen, TEAD-YAP interaction inhibitor project, luminescence, HEK-TIYL cells | TEAD-Gal4/YAP UAS-luciferase luminescence | inhibition, % at 9.12 µM | hit rate 1.4% among 640,000 | AID 1259422, 2018; in the data active means inhibition above about 32%;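 further: 0% = median of test compound wells and 100% = reference inhibitor wells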
MITF primary = MITF inhibitors, primary screen, biochemical, AlphaScreen, human; Microphthalmia-associated transcription factor (Homo sapiens), O75030; AlphaScreen MITF homodimerization, bead proximity signal; inhibition, % at 2.6 µM; hit rate 0.91% among 650,000; in the data active means inhibition above about 50%;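 further: 0% = vehicle wells with protein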
Target sequence (O75030 whole entry, looked up): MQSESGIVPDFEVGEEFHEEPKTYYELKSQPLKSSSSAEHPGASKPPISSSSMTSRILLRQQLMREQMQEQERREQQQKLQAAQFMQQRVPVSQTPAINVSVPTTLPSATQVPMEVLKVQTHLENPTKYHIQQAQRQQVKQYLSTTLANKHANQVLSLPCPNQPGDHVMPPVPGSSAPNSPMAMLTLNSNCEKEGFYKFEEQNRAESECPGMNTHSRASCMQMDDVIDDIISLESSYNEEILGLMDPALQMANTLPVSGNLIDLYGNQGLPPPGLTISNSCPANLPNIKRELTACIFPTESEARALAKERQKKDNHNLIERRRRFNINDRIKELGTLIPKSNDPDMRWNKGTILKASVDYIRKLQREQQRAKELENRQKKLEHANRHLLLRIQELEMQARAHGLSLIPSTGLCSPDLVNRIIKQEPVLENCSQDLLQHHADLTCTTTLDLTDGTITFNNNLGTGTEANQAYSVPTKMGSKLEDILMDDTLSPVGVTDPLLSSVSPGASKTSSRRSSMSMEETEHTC
GPR151 confirm = GPR151 activators, triplicate retest, confirmation, cell-based, PathHunter beta-arrestin, luminescence | shares compounds with GPR151 ag | GPR151 PathHunter beta-arrestin cells, 90 min; % of EA-reagent control over plate median | activation, % at 11.2 µM | 6,700 tested, under 10 active | AID 1508609, 2020;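 active means mean percent activation across replicates above the confirmation screen cutoff of 4.91%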
GPR119 counter = GPR119 activators in beta-arrestin cells, counter-screen for GPR151 activator project, cell-based, PathHunter beta-arrestin, luminescence, triplicate. shares compounds with GPR151 ag. 90 min; 0 = compound-well median, 100 = enzyme-acceptor control. activation, % at 11.2 µM. hit rate 0.3% among 6,700. AID 1508611, 2020;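 active means mean percent activation in the counterscreen above 29.09%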;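 further: counterscreen on off-target GPR119 to flag nonselective hits from the GPR151 activator screen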
The depositor's hits bear a star; . = not tested or not shown; ! = a repeat was not active. Rows were chosen to be rich in hits. Some 3.5% of all compounds tested hit in one or more screens of this group.

SMILES | GPR151 ag | FBW7 act | TEAD-YAP block | MITF primary | GPR151 confirm | GPR119 counter
Cc1ccc(C(=O)Nc2ccc([N+](=O)[O-])cc2)c(Cl)c1 | 15* | 0 | -44 | 8 | 1 | 6
COc1ccc(OC)c(CN2CCN(C(=O)c3ccccc3)CC2)c1 | -1 | 0 | -11 | 40 | . | .
CCCNc1nc(-c2cccc(C(C)=O)c2)nc2c1ncn2C1CCCCC1 | 2 | 0 | -15 | -4 | . | .
CCCOc1ccc(/C(O)=C2\C(=O)C(=O)N(CCN3CCOCC3)C2c2cccc(Oc3ccccc3)c2)cc1C (configuration not stated) | 0 | 0 | -3 | -3 | . | .
Cc1ccc(/C(N)=N/OC(=O)CCc2ccccc2)cc1 | 5.0* | 0 | -23 | 9 | 0 | -10
Cc1ccccc1Cc1c(C)nc2nc(SCC(=O)NC(C)(C)C)nn2c1C | 16* | 0 | 1 | 7 | 0 | -10
Cn1c(NCc2ccncc2)nc2ccccc21 | 0 | 0 | -4 | -22 | . | .
CNC(=O)c1ccc(OC)c(S(=O)(=O)N2CCC(C)CC2)c1 | 5.4* | 1 | 6 | 7 | 0 | -7
O=C(CCN(CC1CCCO1)C1CCS(=O)(=O)C1)c1ccc([N+](=O)[O-])cc1 (configuration not stated) | 0 | 0 | 6 | 5 | . | .
COc1c(C)cccc1C(=O)Nc1cccc(-c2nc3ncccc3o2)c1 | 7.4* | 0 | -10 | -4 | 0 | 5
NS(=O)(=O)c1ccc(NC(=O)c2ccc(Cl)c([N+](=O)[O-])c2)cc1 | 0 | 0 | 4 | -4 | . | .
COc1cc(CNCc2ccc(C)cc2)ccc1OCc1c(C)noc1C | 1 | 0 | 7 | 27 | . | .
CC(Nc1ncnc2sc3c(c12)CCCC3)c1ccc(S(N)(=O)=O)cc1 (configuration not stated) | 1 | 0 | 11 | 1 | . | .
CC(C)N(Cc1nc(-c2ccccc2)no1)C(=O)CCCN1C(=O)c2ccccc2C1=O | 11* | 0 | 9 | 14 | 0 | -4
CCOC(=O)C1=C(C)N(C)C(=O)NC1c1ccccc1Cl (configuration not stated) | -2 | 0 | -2 | 2 | . | .
CCC(=O)Oc1ccc2c(-c3cc4ccccc4oc3=O)cc(=O)oc2c1 | 5.4* | 0 | -7 | -10 | 0 | 10
Cc1c(N2C(=O)c3ccc(Br)cc3C2=O)c(=O)n(-c2ccccc2)n1C | 5.2* | 0 | -5 | 3 | 0 | -4
CC(c1ccco1)N(C)Cc1ccc(C(=O)NC23CC4CC(CC(C4)C2)C3)c(=O)[nH]1 (configuration not stated) | 11* | 0 | -4 | -1 | 0 | 4
Cn1nnnc1Sc1ccc(C(N)=O)cc1[N+](=O)[O-] | 2 | 0 | -4 | 5 | . | .
Oc1[nH]c(=S)sc1/C=C1\C=Nc2ccc(Br)cc21 | 6.0* | 0 | -6 | -9 | 0 | 6
CCC(c1nnnn1C(C)(C)CC)N1CCN(Cc2ccccc2)CC1 (configuration not stated) | 6.3* | 0 | -9 | 4 | -1 | -13
O=C(CN1CCN(C(=O)c2ccco2)CC1)NN(Cc1ccccc1)c1ccccc1 | 5.4* | 0 | 3 | 34 | 0 | -6
COc1ccc(C2CC(=O)C3=C(C2)NC(=O)CC3c2ccc(O)cc2)cc1OC (configuration not stated) | 0 | 0 | -2 | 20 | . | .
CN(C)CCCN1c2ccccc2CCc2ccc(Cl)cc21 | 10*! | 0 | 0 | 17 | 0 | -12
O=C(N=Nc1c(O)n(CO)c2ccccc12)c1ccncc1 | 4.9* | 0 | -8 | 6 | 0 | 9
Cc1cc(C)c(OCC(=O)Nc2ccc(Oc3ccccc3)cc2)c(C)c1 | -1 | 0 | 8 | 11 | . | .
CCOC(=O)C1CCN(c2c(NCCCc3ccccc3)c(=O)c2=O)CC1 | 9.9* | 0 | -4 | 4 | 0 | 4
